Data as given in PubChem BioAssay.
“And” between values parts separate entries of the source, which are not always exact repeats. Equal entries are not always repeated. The source made the active and inactive calls.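 How the source made its calls, unless noted: active means inhibition at or above 50% relative to wild type and mutant plate controls; inactive means inhibition below 50%.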

Tests used:
[1] = inhibitors of mutant huntingtin aggregation, primary screen, imaging, exon1htt(103Q)mCFP cells, high-content imaging (AID 483;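 active means visual image review flags a hit and inhibition of aggregation exceeds 20%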;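 further: compound exposure lasted 3 days before fixation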;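 on nuclei count: percent of the per-plate median nuclei count of sample wells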); conditions: exon1htt(103Q)mCFP cell line, aggregate imaging, at 2 µM; inhibition of aggregation: stronger effect = higher value; nuclei count: measured here: cell count, toxicity
[2] = inhibitors of E-selectin induction by TNFa, primary screen, imaging, HUVEC, immunofluorescence, MLSMR starter and 10KST1 sets (AID 487;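 active means visually confirmed hit in the image check and inhibition above 20%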;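 on inhibition: signal is fraction of cell area covered by stained E-selectin grains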;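 on nuclei count: 100% = median nuclei count of all wells on the same plate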); conditions: HUVEC TNFalpha-induced E-selectin immunofluorescence imaging, at 2 µM; inhibition: stronger effect = higher value; nuclei count: measured here: cell number, toxicity
[3] = DUSP6 inhibitors restoring Erk phosphorylation by chemical complementation, primary imaging in DUSP6-transfected HeLa (AID 609;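 active means compounds giving at least 50% inhibition in the cell-based MKP-3 phosphatase rescue imaging test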;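 on inhibition: phospho-Erk level distribution per well compared with pooled transfected vehicle control wells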); conditions: HeLa MKP-3 transfected, phospho-Erk imaging KS statistic, at 10 µM, cells stimulated with TPA for 15 min
[4] = target: Dual specificity protein phosphatase 6 (Homo sapiens) (UniProt Q16828); test: as above; conditions: HeLa MKP-3 transfected, phospho-Erk imaging KS statistic; at 10 µM; stronger effect = higher value; cells stimulated with TPA for 15 min
Dual specificity protein phosphatase 6 (Homo sapiens), sequence (Q16828 whole entry, looked up): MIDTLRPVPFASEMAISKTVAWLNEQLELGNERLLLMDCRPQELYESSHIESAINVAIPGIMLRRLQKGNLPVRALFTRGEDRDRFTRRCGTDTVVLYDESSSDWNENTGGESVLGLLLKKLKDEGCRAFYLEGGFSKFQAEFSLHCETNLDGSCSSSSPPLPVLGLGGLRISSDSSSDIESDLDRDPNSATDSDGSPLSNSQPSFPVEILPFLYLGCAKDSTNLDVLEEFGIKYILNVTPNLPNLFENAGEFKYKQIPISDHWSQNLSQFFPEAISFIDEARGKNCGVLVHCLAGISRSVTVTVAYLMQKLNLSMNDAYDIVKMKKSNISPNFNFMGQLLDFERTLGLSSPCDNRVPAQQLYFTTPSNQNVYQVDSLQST

[5] = target: Voltage-gated potassium channel subunit beta-2 (Rattus norvegicus) (UniProt P62483); test: KvBeta enzyme negative modulators, primary screen, biochemical, NADPH fluorescence (AID 622;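 active means fluorescence slope higher than the sample average by over 3 SD, cut at about -0.22 in these data, passing the limit was not always enough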;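 further: slope of raw intensity against log time taken from 70 to 1610 s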); conditions: recombinant KvBeta, 4-cyanobenzaldehyde reduction, at 10 µM, stronger effect = higher value
Voltage-gated potassium channel subunit beta-2 (Rattus norvegicus), sequence (P62483 whole entry, looked up): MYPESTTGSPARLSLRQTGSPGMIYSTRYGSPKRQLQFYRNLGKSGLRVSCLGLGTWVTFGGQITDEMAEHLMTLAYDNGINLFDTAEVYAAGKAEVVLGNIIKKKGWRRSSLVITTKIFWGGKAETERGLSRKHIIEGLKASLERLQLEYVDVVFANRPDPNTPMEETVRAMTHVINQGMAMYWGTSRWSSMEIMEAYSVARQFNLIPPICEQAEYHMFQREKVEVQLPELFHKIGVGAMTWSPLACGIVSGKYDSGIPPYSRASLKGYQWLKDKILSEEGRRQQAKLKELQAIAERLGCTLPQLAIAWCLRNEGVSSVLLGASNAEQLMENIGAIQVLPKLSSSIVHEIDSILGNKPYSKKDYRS

[6] = target: Voltage-gated potassium channel subunit beta-2 (Rattus norvegicus) (UniProt P62483); test: KvBeta positive modulators, primary screen, biochemical, NADPH fluorescence (AID 623;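 active means NADPH fluorescence slope more negative than the mean of all samples by about 3 SD, 99.7% confidence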;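 further: fluorescence intensity change per second fitted from 20 to 320 s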); conditions: Recombinant KvBeta, NADPH fluorescence decrease slope, 10 min; at 10 µM; stronger effect = lower value
[7] = target: Alpha-2C adrenergic receptor (Homo sapiens) (UniProt P18825); test: modulators of alpha2C/GIRK thallium flux, primary screen, cell-based, HEK293 alpha2C/GIRK1/2 (AID 624;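 active means fluorescence slope after compound addition differing from the mean of all screened samples at 99.7% confidence, in either direction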;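 further: slope of fluorescence ratio to pre-addition baseline per second over 15 to 24 s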); conditions: thallium flux BTC fluorescence, at 10 µM, actives lie on both sides
Alpha-2C adrenergic receptor (Homo sapiens), sequence (P18825 whole entry, looked up): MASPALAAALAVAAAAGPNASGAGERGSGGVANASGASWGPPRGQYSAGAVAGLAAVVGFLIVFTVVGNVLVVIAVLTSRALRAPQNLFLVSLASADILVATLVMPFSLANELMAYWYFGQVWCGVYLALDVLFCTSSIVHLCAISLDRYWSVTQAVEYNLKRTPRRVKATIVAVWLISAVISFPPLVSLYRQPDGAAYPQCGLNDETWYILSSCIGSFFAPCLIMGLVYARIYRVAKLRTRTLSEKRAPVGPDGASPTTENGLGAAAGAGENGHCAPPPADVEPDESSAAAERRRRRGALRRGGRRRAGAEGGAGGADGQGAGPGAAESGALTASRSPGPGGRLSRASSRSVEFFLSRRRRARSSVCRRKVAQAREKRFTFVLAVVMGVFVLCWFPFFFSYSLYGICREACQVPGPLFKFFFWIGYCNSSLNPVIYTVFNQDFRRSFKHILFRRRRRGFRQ

[8] = target: Muscarinic acetylcholine receptor M4 (Homo sapiens) (UniProt P08173); test: compounds altering M4/GIRK thallium flux, either direction, primary screen, M4 allosteric agonist project, cell-based, HEK293 M4/GIRK, BTC-AM (AID 625;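 active means fluorescence slope after compound addition differing from the mean of all tested samples at 99.7% confidence, mostly higher but some lower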;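 further: thallium influx through GIRK channels coupled to M4 in HEK293 cells with BTC-AM dye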); conditions: at 10 µM, actives lie on both sides
Muscarinic acetylcholine receptor M4 (Homo sapiens), sequence (P08173 whole entry, looked up): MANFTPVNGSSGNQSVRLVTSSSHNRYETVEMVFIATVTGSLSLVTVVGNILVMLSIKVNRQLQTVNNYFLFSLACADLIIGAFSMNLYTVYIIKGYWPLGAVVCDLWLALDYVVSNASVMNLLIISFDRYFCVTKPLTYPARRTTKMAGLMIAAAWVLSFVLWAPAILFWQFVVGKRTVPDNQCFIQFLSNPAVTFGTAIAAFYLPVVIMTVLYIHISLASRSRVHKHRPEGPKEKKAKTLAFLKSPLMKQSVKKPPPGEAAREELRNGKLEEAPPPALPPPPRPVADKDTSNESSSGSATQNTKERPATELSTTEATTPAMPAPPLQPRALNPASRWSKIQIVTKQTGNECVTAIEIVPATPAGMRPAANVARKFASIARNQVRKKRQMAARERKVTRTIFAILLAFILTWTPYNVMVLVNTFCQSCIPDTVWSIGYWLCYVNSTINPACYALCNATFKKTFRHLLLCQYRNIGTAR

[9] = inhibitors of larval lipid processing in zebrafish, primary screen, whole organism, PED6 fluorescence, gall bladder and intestine (AID 686;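 active means a full or partial loss of lipid-probe fluorescence in the fish gall bladder, intestine or both, judged by eye; inactive means no fluorescence loss, or compound toxic to the fish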;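 further: larvae 5 to 7 days old with five fish per well; signal comes from phospholipase A2 cleavage of quenched PED6 carried via bile; overnight exposure to compound and PED6 before scoring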); conditions: Zebrafish larvae PED6 lipid processing, fluorescence scoring; screened at 20 µM (by protocol)
[10] = inhibitors of Chlamydomonas gravitaxis, primary screen, whole organism, Chlamydomonas reinhardtii, WT vs cilia-less mutant, absorbance, 96-well (AID 463189); conditions: OD600 absorbance, 2 days, at 10 µM, stronger effect = higher value;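 further: 0% = wild type cc124 cells in DMSO and 100% = ciliumless bld1 mutant cells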
[11] = inhibitors of Sendai virus-induced IRF3 signaling, primary screen, TLR/RLR signaling modifier project, cell-based, Sendai virus stimulus, luciferase, 10K MLSCN set (AID 602276;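 active means inhibition at or above 50% at 10 µM; inactive means inhibition below 50%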;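 further: firefly luciferase from ISG56 promoter only with Renilla not read in this screen; 0% = Sendai virus plus DMSO and 100% = medium plus DMSO without virus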); conditions: HEK293 RL24 IRF3 luciferase reporter, at 10 µM, stronger effect = higher value
[12] = inhibitors of poly I:C-induced TLR3 signaling, primary screen, cell-based, poly I:C stimulus, luciferase, 10K MLSCN set (AID 602277;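 active means inhibition of the reporter signal at or above 50%; inactive means inhibition below 50%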); conditions: HEK293-TLR3 RL24 IRF3 luciferase reporter, at 10 µM, stronger effect = higher value
[13] = measured here: cell density z-score
[14] = measured here: nuclear c-Myc green intensity z-score
[15] = measured here: nuclear pErk red intensity z-score, stronger effect = higher value

Row | SMILES | inhibition of aggregation [1] | nuclei count [1] [%] | inhibition [2] | nuclei count [2] | z-score [3, 13] | z-score [3, 14] | z-score [3, 15] | inhibition [4] | fluorescence slope [5] | NADPH fluorescence slope [6] | slope [7] | fluorescence slope [8] | outcome [9] | inhibition [10] | inhibition [11] | inhibition [12]
1 | COc1cc(NS(=O)(=O)c2ccc(N)cc2)ncn1 | 15.6% (inactive) | 100 | -87.8% (inactive) and -123% (inactive) | 109% and 156% | -0.758 and -0.797 | -0.381 and 0.601 | 1.83 and 0.0867 | 12.4% (inactive) and -1.98% (inactive) | -0.448 (inactive) and -0.477 (inactive) | -8.5e-05 (inactive) and -7.6e-05 (inactive) | 0.00452 (inactive) | 0.00587 (inactive) | inactive | 15.5% (inactive) and 12.3% (inactive) | 6.56% (inactive) | 32.2% (inactive)
2 | CCc1cccc2c3c([nH]c12)C(CC)(CC(=O)O)OCC3 (stereo unspecified) | 3.6% (inactive) | 111 | -122% (inactive) | 126% | -0.0395 | 0.0959 | -0.905 | -0.493% (inactive) | -0.442 (inactive) | -6.2e-05 (inactive) | 0.00464 (inactive) | – | inactive | -6.89% (inactive) and 27.4% (inactive) | 10.1% (inactive) | 33.6% (inactive)
3 | CN(C)CCC(c1ccc(Br)cc1)c1ccccn1 (stereo unspecified) | -6% (inactive) | 111 | -39% (inactive) | 109% | -1.33 | -0.476 | 0.326 | -6.41% (inactive) | -0.467 (inactive) | -6.3e-05 (inactive) | 0.00532 (inactive) | – | inactive | 0.349% (inactive) and -9.79% (inactive) | 5.43% (inactive) | 31.9% (inactive)
4 | CNC(=O)Oc1ccc2c(c1)[C@]1(C)CCN(C)[C@@H]1N2C | 21.6% (inactive) | 88.6 | -22.9% (inactive) | 104% | -2.43 | -0.577 | -0.583 | -6.41% (inactive) | -0.435 (inactive) | 1.7e-05 (inactive) | 0.00657 (inactive) | – | inactive | -0.375% (inactive) and -9.03% (inactive) | 15.2% (inactive) | 36.1% (inactive)
5 | Oc1c(Cl)cc(Cl)cc1Sc1cc(Cl)cc(Cl)c1O | 13.7% (inactive) | 90 | -49.8% (inactive) | 117% | -0.357 | -0.512 | 0.181 | 1.48% (inactive) | -0.478 (inactive) | -6e-05 (inactive) | 0.00369 (inactive) | – | inactive | 155% (active) | 10.6% (inactive) | -53.7% (inactive)
6 | N[C@@H](Cc1cc(I)c(Oc2ccc(O)c(I)c2)c(I)c1)C(=O)O | 2.4% (inactive) | 100 | -50.6% (inactive) | 107% | 1.52 | -0.0364 | -0.441 | 9.37% (inactive) | -0.512 (inactive) | -3.3e-05 (inactive) | 0.00387 (inactive) | – | inactive | 36.6% (inactive) | 20.4% (inactive) | 29.6% (inactive)
7 | CN(C)CCCN1c2ccccc2Sc2ccc(C(F)(F)F)cc21 | 12.5% (inactive) | 99.9 | -14.6% (inactive) | 95.5% | -0.783 | 0.801 | -0.407 | 13.3% (inactive) | -0.487 (inactive) | -8.7e-05 (inactive) | 0.00341 (inactive) | – | inactive | 81.9% (active) and 163% (active) | 18% (inactive) | 38.3% (inactive)
8 | CC(=O)OCC(=O)[C@@]1(O)CC[C@H]2[C@@H]3CCC4=CC(=O)C=C[C@]4(C)[C@H]3[C@@H](O)C[C@@]21C | -0.6% (inactive) | 67.7 | -93.5% (inactive) | 130% | -0.00243 | 0.765 | -0.773 | 9.37% (inactive) | -0.506 (inactive) | 4.9e-06 (inactive) | 0.00476 (inactive) | – | inactive | 24.9% (inactive) | -13.7% (inactive) | -1.49% (inactive)
9 | Cc1cccc(Nc2ccccc2C(=O)O)c1C | -13.5% (inactive) | 100 | -91.2% (inactive) | 118% | -1.12 | 0.675 | -0.849 | 19% (inactive) | -0.511 (inactive) | -5.8e-05 (inactive) | 0.00454 (inactive) | – | inactive | 25.5% (inactive) | 8.41% (inactive) | 14% (inactive)
10 | Oc1c(I)cc(Cl)c2cccnc12 | -1.7% (inactive) | 76.8 | -52% (inactive) | 108% | -0.367 | 0.593 | -0.324 | 23.4% (inactive) | -0.459 (inactive) | -3.6e-05 (inactive) | 0.00439 (inactive) | – | inactive | -0.595% (inactive) | 0.651% (inactive) | 31.6% (inactive)
